This is a sample that favours compounds with a hit; in the whole collection about 19% have one here.
TDP1 inh – TDP1 (human) enzyme inhibition; Q9NUW8; recombinant TDP1, AlphaScreen DNA substrate cleavage; Potency, µM (highest dose often 130 µM), for the others: at the highest dose activity change, negative = inhibition, actives largely listed as inhibitors; 0.28% of 350,000 active; AID 485290; further: nearly all actives have a fitted effect of over 40% in size
Target sequence (Q9NUW8 whole entry, looked up): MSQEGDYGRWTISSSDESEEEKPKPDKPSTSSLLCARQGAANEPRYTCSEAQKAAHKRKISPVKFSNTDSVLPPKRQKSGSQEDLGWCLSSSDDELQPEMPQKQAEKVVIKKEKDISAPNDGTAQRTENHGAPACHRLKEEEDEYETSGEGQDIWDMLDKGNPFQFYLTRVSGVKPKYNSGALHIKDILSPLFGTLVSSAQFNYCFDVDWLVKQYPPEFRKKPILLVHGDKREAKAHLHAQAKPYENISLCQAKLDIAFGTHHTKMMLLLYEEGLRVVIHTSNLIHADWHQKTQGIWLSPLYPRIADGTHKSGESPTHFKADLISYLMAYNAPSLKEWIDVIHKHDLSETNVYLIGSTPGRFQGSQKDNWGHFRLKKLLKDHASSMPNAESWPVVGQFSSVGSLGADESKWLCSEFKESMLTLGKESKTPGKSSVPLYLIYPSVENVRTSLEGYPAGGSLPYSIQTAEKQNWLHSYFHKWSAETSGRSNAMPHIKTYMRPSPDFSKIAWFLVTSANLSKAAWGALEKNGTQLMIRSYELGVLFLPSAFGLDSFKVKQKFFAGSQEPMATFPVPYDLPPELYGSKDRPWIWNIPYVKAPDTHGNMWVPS
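Here, a 5' biotin and 3' phosphotyrosine-FITC DNA oligonucleotide reports Tdp1 activity: intact substrate bridges AlphaScreen beads, while cleavage leaves a 3' phosphate and drops signal. All incubations at room temperature.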
DT40 TDP1 CPT – DT40-hTDP1 cell growth loss with CPT; chicken DT40 Tdp1-/-;hTDP1 cells + 20 nM CPT, ATP luminescence, 48 h; Potency, µM (top dose mostly 46.2 µM), without a hit: at the top dose activity change, negative = growth inhibition, hits mostly inhibitors; 12% of 420,000 active; further: nearly all actives have a fitted effect of over 55% in size
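Chicken DT40 Tdp1-/- cells stably complemented with human TDP1 were seeded at 400 cells/well in medium containing 20 nM camptothecin, exposed to pin-transferred compounds, and grown at 37 °C for at least 48 hr. Viability was read as ATP luminescence.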
TDP1 cell noCPT – qHTS for Inhibitors of human tyrosyl-DNA phosphodiesterase 1 (TDP1): qHTS in cells in absence of CPT; DT40 Tdp1-/- hTDP1 cells, no CPT, ATP luminescence, 48 h; Potency, µM (series often up to 46.2 µM), inactives show at the highest dose activity change, negative = growth inhibition, most hits filed as inhibitors; AID 686978, 2013; 15% of 420,000 active; further: nearly all actives have a fitted effect of over 55% in size
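Seeded 400 DT40-hTDP1 cells/well (vehicle DMSO, no 20 nM CPT); pinned compounds; ≥48 hr at 37 °C; CellTiter-Glo luminescence as viability measure.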
RORgamma inh – blocks mouse ROR gamma transcriptional activity. Potency, µM (highest dose often 53.6 µM), inactives show top-dose activity change, negative = inhibition, most hits filed as inhibitors. 5.4% of 310,000 active. P51450. Drosophila S2 Gal4-RORgamma UAS-luciferase reporter, 20 h; further: nearly all actives have a fitted effect of over 60% in size
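Schneider cells (Drosophila), stable Gal4 DBD–ROR gamma + UAS-luc; 1 hr cmpd preincubation; Cu2+ induction 700 uM final; 20 hr ambient; luminescence.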
Gal4-VP16 FLuc – Gal4-VP16 reporter inhibition counter-screen. Drosophila S2 Gal4-VP16 UAS-luciferase, luminescence, 20 h. Potency, µM (titrated, usually from 53.6 µM), for inactives: at the highest dose activity, negative = inhibition, usual class: inhibitors. 3.5% of 310,000 active. AID 2546;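 further: Gal4-VP16 expression switched on by copper sulfate through the metallothionein promoter; nearly all actives have a fitted effect of over 50% in size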
Active calls of the source: *; [ ] = another dose, or the depositor's remark. The call rests on the fitted dose curve; in most records, active means well fitted curve in the direction sought with a large enough effect; inconclusive means small, poorly fitted or top-dose-only effect, or another doubt; inactive means no such curve, though single readings can be large; an effect the other way counts as inactive or inconclusive. On the % scale 0 is the no-effect control and ±100 the full control effect; potency means the concentration at half of the fitted maximal effect.

Screening CCOc1cc(S(=O)(=O)NC2CC2)c(OCC)cc1-n1cnnn1 returned TDP1 inh 6%, DT40 TDP1 CPT 6%, TDP1 cell noCPT -9%, RORgamma inh inconclusive and Gal4-VP16 FLuc 8%.
For CC1=NN(C(N)=S)C(=O)C1N=Nc1ccc(O)cc1 (stereo not given) the results were TDP1 inh -8%, DT40 TDP1 CPT -20%, TDP1 cell noCPT 26µM*, RORgamma inh 4µM* and Gal4-VP16 FLuc inconclusive.
For CCOc1ccc(CCNC(=O)c2ccc(Cl)c(S(=O)(=O)N3CCOCC3)c2)cc1OCC the results were DT40 TDP1 CPT 21µM* and TDP1 cell noCPT 23µM*.
`O=C(CN1CCOCC1)NNc1nc(-c2ccccc2)c2cc(Br)ccc2n1` gave TDP1 inh 11%, DT40 TDP1 CPT inconclusive, TDP1 cell noCPT inconclusive, RORgamma inh 8.9µM* and Gal4-VP16 FLuc -12%[10 µM].
For C[C@H](NC(=O)N1CCc2nc(COc3ccccc3)c3c(c2C1)CO[C@@H](C)C3)c1ccccc1 the results were TDP1 inh 12%[12.3 µM].
Screening CCCCn1c(SCC(=O)Nc2cccc(OC)c2)nc2ccsc2c1=O returned TDP1 inh 6%, DT40 TDP1 CPT inconclusive and TDP1 cell noCPT inconclusive.
For O=[N+]([O-])c1ccc(N2CCN(c3ccccc3F)CC2)nc1 the results were DT40 TDP1 CPT 8%, TDP1 cell noCPT -7%, RORgamma inh -9% and Gal4-VP16 FLuc 4%.
For COc1cc(CN2CCC3(CC2)CC3C(=O)Nc2ccc3sc(C)nc3c2)ccc1F (stereo not given) the results were DT40 TDP1 CPT -8% and TDP1 cell noCPT -15%.
Screening CCOc1ccc(NC(=O)c2c(NCc3cccs3)sc3c2CCC(C)C3)cc1 (stereo not given) returned TDP1 inh 6%, DT40 TDP1 CPT inconclusive and TDP1 cell noCPT inconclusive.
Screening O=C(Nc1ccccc1O)c1cc(S(=O)(=O)N2CCOCC2)ccc1Cl returned TDP1 inh 6%, DT40 TDP1 CPT -2%, TDP1 cell noCPT inconclusive, RORgamma inh 3% and Gal4-VP16 FLuc 1%.
Screening COCCCNC(=O)c1ccc2c3c(onc13)-c1ccccc1C2=O returned TDP1 inh 7%, DT40 TDP1 CPT 7.3µM*, TDP1 cell noCPT 15µM*, RORgamma inh 6% and Gal4-VP16 FLuc inconclusive.
`Nc1ccc(N(CCO)CCO)cc1` gave DT40 TDP1 CPT 12µM*, TDP1 cell noCPT 21µM*, RORgamma inh -23% and Gal4-VP16 FLuc -4%.
For Cc1ccc(CNC(=O)c2nnn(CC(=O)Nc3cccc(C)c3C)c2N)cc1 the results were TDP1 inh -14%, DT40 TDP1 CPT 14%, TDP1 cell noCPT 2%, RORgamma inh -5% and Gal4-VP16 FLuc -13%.
Screening O=C(c1ccc(-n2nc(C(F)(F)F)c3c2CCCC3)cc1)N1CCOCC1 returned TDP1 inh -1%, DT40 TDP1 CPT inconclusive, TDP1 cell noCPT inconclusive, RORgamma inh 20% and Gal4-VP16 FLuc 20%.
Screening Cc1ccc(Cc2ccc(C(=O)NNC(N)=S)o2)cc1 returned TDP1 inh 7%, DT40 TDP1 CPT -13%, TDP1 cell noCPT -2%, RORgamma inh 10µM* and Gal4-VP16 FLuc -16%.
For COc1ccc(-c2cc(-c3ccccc3O)[nH]n2)cc1 the results were TDP1 inh 7%, DT40 TDP1 CPT -14%, TDP1 cell noCPT inconclusive, RORgamma inh 6.3µM* and Gal4-VP16 FLuc 16µM*.
`Cc1onc(-c2ccccc2Cl)c1C(=O)OCC(=O)c1c(N)n(C)c(=O)n(C)c1=O` gave TDP1 inh 5%, DT40 TDP1 CPT 7.3µM*, TDP1 cell noCPT 7.3µM*, RORgamma inh 24% and Gal4-VP16 FLuc 5%.
COc1cc(O)c(C(=O)c2ccccc2)cc1S(=O)(=O)O was read as TDP1 inh 3%, DT40 TDP1 CPT 1%, TDP1 cell noCPT 5%, RORgamma inh -10% and Gal4-VP16 FLuc 8%.
Screening O=P(O)(CCc1ccccc1)CN1CCCCC1 returned TDP1 inh 10%, DT40 TDP1 CPT 5%, TDP1 cell noCPT 1% and RORgamma inh 38%[0.365 µM].
Cc1ccnc(NC(=O)c2cc(-c3ccc(Cl)s3)nc3ccccc23)c1 was read as TDP1 inh -11%, DT40 TDP1 CPT 10µM* and TDP1 cell noCPT 18µM*.
For O=C1CN(C(=O)CSc2nc3ccccc3n2CCc2ccccc2)c2ccccc2N1 the results were TDP1 inh 4%, DT40 TDP1 CPT inconclusive, TDP1 cell noCPT 23µM*, RORgamma inh 5% and Gal4-VP16 FLuc 3%.
For Cc1cc(C)nc(-n2nc(C)c(Br)c2Nc2ccc(Br)cc2)n1 the results were TDP1 inh 2%, DT40 TDP1 CPT inconclusive, TDP1 cell noCPT inconclusive, RORgamma inh inconclusive and Gal4-VP16 FLuc 0.89µM*.
`COc1ccc(C2c3ccc4ccccc4c3Oc3ncn(CCCO)c(=N)c32)cc1` (stereo not given) gave DT40 TDP1 CPT inconclusive, TDP1 cell noCPT inconclusive, RORgamma inh 4µM* and Gal4-VP16 FLuc -26%.
For CC(C)N(C(=O)CSc1nc2ccccc2n1Cc1ccccc1F)C(C)C the results were TDP1 inh 2%[56.1 µM], DT40 TDP1 CPT 16µM*, TDP1 cell noCPT 16µM*, RORgamma inh inconclusive and Gal4-VP16 FLuc inconclusive.
For CC(NC(=O)C1CCN(CCOc2ccc(Cl)cc2)CC1)c1cccc2ccccc12 (stereo not given) the results were DT40 TDP1 CPT 16µM* and TDP1 cell noCPT inconclusive.
Screening O=C(COc1cccc2cccnc12)NNC(=O)Nc1ccccc1 returned TDP1 inh 0%, DT40 TDP1 CPT -1%, TDP1 cell noCPT -5%, RORgamma inh 21% and Gal4-VP16 FLuc 3%.
`CCN(C(C)=O)c1nnc(CSc2nc3ccccc3s2)s1` gave TDP1 inh 8%, DT40 TDP1 CPT -3%, TDP1 cell noCPT -10%, RORgamma inh inconclusive and Gal4-VP16 FLuc inconclusive.
CCOC(=O)C1=C(Nc2ccc(Cl)cc2)OCC1=O was read as TDP1 inh 6%, DT40 TDP1 CPT 12%, TDP1 cell noCPT -27%, RORgamma inh 11% and Gal4-VP16 FLuc 0%.
For COc1cccc(-c2cnc(NCc3ccccc3Cl)n2C)c1 the results were TDP1 inh 7%, DT40 TDP1 CPT inconclusive and TDP1 cell noCPT inconclusive.
COc1ccc2cc(CCNC(=O)c3ccc(Br)o3)c(=O)[nH]c2c1 was read as TDP1 inh 3%, DT40 TDP1 CPT inconclusive, TDP1 cell noCPT inconclusive, RORgamma inh 23% and Gal4-VP16 FLuc -12%.
Screening OC(CN1CCN(c2ccccn2)CC1)Cn1c2ccccc2c2ccccc21 (stereo not given) returned TDP1 inh 8%, DT40 TDP1 CPT 15µM*, TDP1 cell noCPT 8.2µM*, RORgamma inh 23% and Gal4-VP16 FLuc -7%.

Compound activity: PubChem, National Center for Advancing Translational Sciences (NCATS)
